# Assay results published in the supplement of paper PMC6555819.
# Columns and labels:
# Assay in all cases: PBM binding z-score (relative to random genomic background probes); higher = stronger binding; sequences stand for … in GC…GCGATTGACAGCGTAGAATGAAGG
# [1] = tested on: FXR:RXRa (NR concentration 270 nM, RXRa partner concentration 90 nM)
# Procedure, shortened: (§1)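 Custom Agilent 4×180K protein-binding microarrays carried double-stranded probes. Their 34-nt variable regions held direct-repeat seeds, single-nucleotide variants, half-site ablations and random human genomic background sequences. Arrays were incubated 1 h with ligand-free nuclear receptor dimers in PBS pH 7.4, 2% milk, 0.02% Triton X-100, 1 mM DTT, 0.2 mg/mL BSA and 0.4 mg/ml salmon testes DNA. Antibodies against each partner (one per run) detected binding, and scanned fluorescence was regression-normalized. Binding z-scores use random background probes as reference.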
# [2] = tested on: LXRa:RXRa (NR concentration 270 nM, RXRa partner concentration 90 nM)
# Procedure, shortened: as §1
# [3] = tested on: LXRa homodimer (NR concentration 270 nM)
# Procedure, shortened: as §1
# [4] = tested on: LXRb:RXRa (NR concentration 270 nM, RXRa partner concentration 90 nM)
# Procedure, shortened: as §1
# [5] = tested on: LXRb homodimer (NR concentration 270 nM)
# Procedure, shortened: as §1
# [6] = tested on: PPARa:RXRa (NR concentration 270 nM, RXRa partner concentration 90 nM)
# Procedure, shortened: as §1
# [7] = tested on: PPARg:RXRa (NR concentration 180 nM, RXRa partner concentration 90 nM)
# Procedure, shortened: as §1
# [8] = tested on: PPARg:RXRa 270nM:90nM, anti-RXR (NR concentration 270 nM, RXRa partner concentration 90 nM)
# Procedure, shortened: as §1
# [9] = tested on: PPARg:RXRa 30nM:10nM, anti-RXR (NR concentration 30 nM, RXRa partner concentration 10 nM)
# Procedure, shortened: as §1
# [10] = tested on: PPARg:RXRa 90nM:30nM, anti-RXR (NR concentration 90 nM, RXRa partner concentration 30 nM)
# Procedure, shortened: as §1
Sequence,PBM binding z-score [1],PBM binding z-score [2],PBM binding z-score [3],PBM binding z-score [4],PBM binding z-score [5],PBM binding z-score [6],PBM binding z-score [7],PBM binding z-score [8],PBM binding z-score [9],PBM binding z-score [10]
TGAATGAGGTTATAAGATCAGGGTACGTTGCAAA,1.46,1.39,0.0526,1.44,0.315,2.72,1.53,1.96,0.789,1.23
ATCTCTAGGTAAGACTCAGTTCAGTTAAGAACGC,0.593,0.555,0.553,0.321,1.02,0.229,0.0463,0.424,0.445,0.237
TTACCAAGGTGAAGGGCGTTGATCCCTCTGTAGA,0.622,0.629,-0.192,0.495,-0.575,1.47,0.846,2.19,0.835,1.69
TCTGCTAGGTCAGTTGGTCAGCAAACGAGCTGCC,0.988,0.432,-0.424,0.394,0.405,1.36,0.418,1.65,1.19,1.41
AGAACGAGGGCAATCAGTTGATAGCACGGGTGGC,0.397,0.342,-0.0973,0.0776,0.0962,1.68,1.44,1.15,0.168,0.658
TCATATAGGTAAAAGTGAAAGTCGAACGATATGA,0.173,0.399,-0.314,-0.0823,0.0543,1.84,3.25,4.43,4.62,4.68
GGAACGAGGGCATTCGAGTAGATAGCATGGCGAT,0.816,0.394,-0.428,0.0953,-0.937,1.33,1.11,0.886,-0.0142,0.304
ACCTACGGGTCAACGAGGTTATAGCACGCGTATA,6.4,4.83,0.64,3.98,0.188,5.36,4.44,4.86,1.47,3.68
CAAACTAGGTCGAGGTCAAAGTCGGTTTGTGCCA,5.44,5.1,3.63,4.38,1.07,5.46,7.22,6.53,3.54,5.58
ACATACAGGTGAGTGAAGGTAACTCAGCTGGACG,0.866,0.707,-0.217,-0.161,-0.321,1.21,1.28,0.814,0.519,0.883
ACCCGGAGGACAAAGGTCAGAGCTACGCCAGTGA,4,4.23,1.65,3.55,0.448,5.01,6.33,6.32,3.97,5.95
TCTTGTAGAACAACAGGAGGTTAAGAAAGATCGA,0.0476,1.07,-0.0587,0.901,-0.216,1.28,0.33,1.56,2.79,2.15
ATATGTAGGTTAAGAGTCATTCAGGTTGGTTCGC,0.855,1.47,0.703,1.18,0.774,4.58,8.36,7.68,6.62,8.28
TTTTGTAGATCAGCAGGTTAAGAAAGCTGGCCAA,-0.421,-0.315,-0.236,0.141,-0.319,0.634,-0.106,0.922,0.508,0.797
ATATGTAGGTTAGCTGGGGTCTTTCAGACTAGGC,1.74,0.766,0.231,1.6,0.737,2.65,2.84,2.65,0.594,1.91
ACTATTAGTTGAGACGAGGGCAATCGATAGGTTG,0.46,0.333,-0.168,0.136,-0.0649,0.253,0.627,0.107,0.45,0.23
CAAACTAGGTCACCGGAAGATCAAAGTCCGCATG,4.71,3.6,0.641,2.62,0.598,5.66,9.41,7.49,5.48,7.48
CCTACTCGGCCATCAGGTCATTGATATCAACGTT,2.3,1.76,2.13,2.26,1.01,2.16,1.06,1.62,0.262,1.02
ATCTCTAGGTGACCAAGTTCAGTGAATGCCGAAC,0.185,0.357,0.0777,0.467,0.278,1.9,1.99,1.7,0.308,1.05
GCTATTAGTTGAAAGCGCAACCGAATGATTCTCG,-0.0843,-0.353,0.0981,-0.318,-0.315,-0.41,0.157,-0.0229,0.0302,-0.22
AGTCAAGGTTCAGGACGAGGTAACGTAAAGCACG,2.68,1.82,0.192,1.05,-0.0826,2.34,1.97,2.16,0.624,1.34
ATATGTAGGTTACTTCCGGGTCATTCAGGCTATG,2.58,5.79,2,3.81,1.01,4.23,5.4,4.83,2.21,4.06

Sequence,PBM binding z-score [1],PBM binding z-score [2],PBM binding z-score [3],PBM binding z-score [4],PBM binding z-score [5],PBM binding z-score [6],PBM binding z-score [7],PBM binding z-score [8],PBM binding z-score [9],PBM binding z-score [10]
GCTGCTAGGTCAACTGATGGTCAGATAAAGCTCG,4.47,3.11,0.48,2.43,0.348,3.87,3.29,3.18,0.958,2.4
AGTCAAAGTTCAGGACGCGGTAACGTAAAGCACG,3.88,3.44,1.09,1.68,0.0515,3.08,4.39,4.71,1.96,3.51
ATCTCTCGGTAAAGATAGTTCAGTGAATGCAAAT,0.327,1.31,0.62,0.406,0.893,0.353,0.0238,0.0221,0.409,0.333
CGTCCAAGGTCAGGGTCAGTGAAAGAGACTCGAA,6.11,3.93,-0.0372,3.66,0.128,5.11,4.59,4.52,1.28,2.98
GCTGCTAGGTCAACTGATGGTTAGCTAAAGCTCG,4.53,2.96,0.0508,1.97,0.22,3.58,2.88,3.09,0.818,1.99
CCTAGTTGGTCAAGATCACACACGCTATAGGTAC,0.117,0.306,0.456,0.468,0.508,0.119,1.18,0.452,0.398,0.0188
ATCTCTAGGTAACCAAGTTCTGTGAATGCCGAAC,0.602,0.255,0.186,0.427,0.457,0.701,0.399,0.795,0.343,0.427
TCTTGTAGATCAATAGAGGCTAAGAAAGTGCGCT,0.509,0.411,-0.573,0.151,-0.421,0.411,-0.238,0.977,2.4,1.84
CCGACTGGGGCAGAAAGGTTATCATACCATCCGG,0.492,0.483,0.0667,0.849,-0.748,2.05,1.7,2.27,0.694,2.13
CCGACTGGGGCAAGCTTACCATAACGCACAGCCA,-0.512,-0.683,-0.49,-0.277,-1.15,0.0607,0.938,0.116,-0.5,-0.274
TCTGCTAGGTCAACGATGGTCAGATAATCTGCTA,3.65,2.85,0.0239,1.94,0.0958,3.3,2.82,3.22,2.1,2.55
TTACCAAGGTTAGCTGAGGTCGTTGATCCAACTC,2.11,4.83,0.313,2.51,-0.743,2.24,-0.0441,0.6,0.0802,0.486
AGTCAAAGTTCACTAGGTAACGAAAGATTCAGCT,5.29,5.15,2.87,3.05,0.803,4.94,7.8,6.56,3.66,5.74
AGAATGAGGTTACCAAAGATCAGGTAAACGCTTG,1.72,5.99,-0.313,3.44,-0.454,3.43,2.76,2.77,1.12,1.9
AGTCAAAGTTCACTAGGTATCGTAAGATTCAGCT,4.92,5.04,3.27,2.98,1.09,4.19,6.03,5.82,2.96,5.12
CAAACTAGGTTAAGAGGTCAAAGTCCGCTTCCCG,5.61,5.82,6.25,4.8,1.58,5.87,7.84,7.23,5.52,7.19
AGAACGAGGGCAATGGGTTGATAGCACGGGTGGC,0.877,0.764,-0.127,0.316,0.02,1.67,1.78,1.38,-0.00991,1.08
CGTCCAAGGTCAGAGAGGTCAGTGATTGCCGAGT,5.58,5.02,2.88,4.28,0.656,4.54,3,3.95,0.692,2.55
GCTAGCAGGCCATTTGGGTCAGTCAATGACGGGC,-0.0631,-0.302,-0.489,-0.399,-1.6,0.666,0.221,-0.137,-0.663,-0.371
TCGCGTAGGTTACCAATGGGGCATTCAGCTTTCT,-0.205,1.54,-0.559,1.01,-0.67,0.898,-0.342,0.743,1.41,0.958
CCTTACGGGTCAAGGTTACAGCACGGGTGGTACG,5.94,3.96,0.209,2.99,-0.186,5.24,5.13,5.27,2.14,3.87
TTACCACGGTGAAGGTCGTTGATCCCTCTGTAGA,1.28,1.71,0.151,1.26,-0.41,1.57,0.322,1.94,0.678,1.24
